Experimental data as given in PubChem BioAssay (NCI).
Where “and” joins values, the source holds several entries; their conditions need not be identical. Equal values may be shown once. About 79,000 compounds went through this panel and 15% of them were active in at least one assay; those are over-represented in the sample as a whole. Values without a mark were called inactive. Calls of active or inactive are those of the source. Rule as the data show it: active = growth inhibition above about 70%; inactive = the rest.

Experiments:
[1] = NCI Yeast Anticancer Drug Screen. Data for the rad50 strain (AID 155);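 also: 0% = growth of vehicle-only cultures of the same strain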; details: S. cerevisiae rad50 strain growth inhibition; at 50.0 µM; stronger effect = higher value
Summary of the method: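 DNA repair mutant yeast, compound exposure, growth read-out; inhibition is taken relative to vehicle.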

[2] = NCI Yeast Anticancer Drug Screen. Data for the mec2-1 strain (AID 157); details: S. cerevisiae mec2-1 strain, at 50.0 µM, stronger effect = higher value
Summary of the method: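 Cells of the genetically defined mec2-1 yeast strain are incubated with test compound. Inhibition of growth is calculated against vehicle-treated controls.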

[3] = NCI Yeast Anticancer Drug Screen. Data for the sgs1 mgt1 strain (AID 161);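 also: 0% = growth of cultures given vehicle only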; details: S. cerevisiae sgs1 mgt1 strain, at 50.0 µM, stronger effect = higher value
Summary of the method: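 Inhibition of yeast growth, normalised to vehicle-treated controls, is reported for a strain bearing genetic alterations in DNA damage repair.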

[4] = NCI Yeast Anticancer Drug Screen. Data for the cln2 rad14 strain (AID 165);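 also: 0% = growth equal to vehicle treated cultures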; details: S. cerevisiae cln2 rad14 strain, at 50.0 µM, stronger effect = higher value
Summary of the method: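 The screen exposed genetically defined yeast (cln2 rad14) to test compounds and scored growth inhibition relative to vehicle-treated controls.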

[5] = NCI Yeast Anticancer Drug Screen. Data for the bub3 strain (AID 167); details: S. cerevisiae bub3 mutant strain, at 50.0 µM, stronger effect = higher value
Summary of the method: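 In this screen, a yeast mutant lacking normal mitotic checkpoint function is challenged with compound. Relative growth versus vehicle gives the inhibition value.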

[6] = NCI Yeast Anticancer Drug Screen. Data for the mlh1 rad18 strain (AID 175); details: S. cerevisiae mlh1 rad18 strain growth inhibition; at 50.0 µM; stronger effect = higher value
Summary of the method: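 Compound-treated yeast growth, normalised to vehicle controls. Strain bears defined DNA repair mutations.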

CN(C)c1ccc(C(=O)CCCN2CCC3(CC2)C(=O)NCN3c2ccccc2)cc1
growth inhibition [1]: -13.9%
growth inhibition [2]: 8.95%
growth inhibition [3]: 5.9%
growth inhibition [4]: -40.8%
growth inhibition [5]: -1.05%
growth inhibition [6]: -11.5%

CC(c1ccccc1)N1CCN(C(C)c2ccccc2)CC1 (configuration not stated)
growth inhibition [1]: 2.75%
growth inhibition [2]: -34.5%
growth inhibition [3]: -31.7%
growth inhibition [4]: 26.4%
growth inhibition [5]: -30%
growth inhibition [6]: 4.95%

NNc1cccc2c1CCC(N)C2 (configuration not stated)
growth inhibition [1]: -0.35%
growth inhibition [2]: 21.7%
growth inhibition [3]: 6.35%
growth inhibition [4]: -11.4%
growth inhibition [5]: 5%
growth inhibition [6]: 9.65%

O=P(O)(O)C(O)c1ccccc1 (configuration not stated)
growth inhibition [1]: -20.1%
growth inhibition [2]: -31.9%
growth inhibition [3]: -15.4%
growth inhibition [4]: -1.9%
growth inhibition [5]: -19.2%
growth inhibition [6]: 17.6%

CN(C1CCCCC1)C1CCCCC1
growth inhibition [1]: -7.75%
growth inhibition [2]: -2.05%
growth inhibition [3]: -6.65%
growth inhibition [4]: -9.85%
growth inhibition [5]: 6.6%
growth inhibition [6]: -8.3%

c1ccc2c(c1)sc1sc3c([n+]12)CCCC3
growth inhibition [1]: 6.25%
growth inhibition [2]: -8.75%
growth inhibition [3]: -5.3%
growth inhibition [4]: -2.4%
growth inhibition [5]: -4.5%
growth inhibition [6]: -20.2%

O=C(Cc1ccccc1)OCc1ccco1
growth inhibition [1]: 6.9%
growth inhibition [2]: -23.9%
growth inhibition [3]: -30%
growth inhibition [4]: -41.5%
growth inhibition [5]: 13.4%
growth inhibition [6]: -4.7%

COc1ccc2c3c1O[C@H]1C(Br)C=C[C@H]4[C@@H](C2)N(C)CC[C@]314 (some centres not stated)
growth inhibition [1]: -11.8%
growth inhibition [2]: -15.8%
growth inhibition [3]: 7.15%
growth inhibition [4]: -22.6%
growth inhibition [5]: 29.2%
growth inhibition [6]: 8.35%

O=[N+]([O-])c1c(F)cc(F)c([N+](=O)[O-])c1F
growth inhibition [1]: -29.5%
growth inhibition [2]: -6.15%
growth inhibition [3]: -11.6%
growth inhibition [4]: -28.2%
growth inhibition [5]: -4.75%
growth inhibition [6]: 52.9%

CCNC(Cc1ccccc1)C1CCCO1 (configuration not stated)
growth inhibition [1]: 3.15%
growth inhibition [2]: -0.35%
growth inhibition [3]: -15.6%
growth inhibition [4]: 2%
growth inhibition [5]: -18.4%
growth inhibition [6]: -27.9%

C[N+](C)(C)C
growth inhibition [1]: -0.3% and 4.95% and -7%
growth inhibition [2]: 14.2% and -39% and -9.3%
growth inhibition [3]: -5.75% and -25.2% and 8.3%
growth inhibition [4]: -16.5% and 6.35% and 2.35%
growth inhibition [5]: 21.4% and -8.1% and 8.75%
growth inhibition [6]: -1.65% and -19.1% and -2.9%

O.O.O=Cc1ccccc1O.O=Cc1ccccc1O.[Ni]
growth inhibition [1]: 47.1%
growth inhibition [2]: 52.4%
growth inhibition [3]: 64.7%
growth inhibition [4]: 17.1%
growth inhibition [5]: 51.5%
growth inhibition [6]: 76.9% (active)

CCCCCCOC(=O)c1ccccc1C(=O)OCCCCCC
growth inhibition [1]: -13.2%
growth inhibition [2]: -1.75%
growth inhibition [3]: -27.9%
growth inhibition [4]: -12.5%
growth inhibition [5]: -45.2%
growth inhibition [6]: -2.8%

O=C(Nc1cc(S(=O)(=O)F)ccc1Cl)Oc1ccc([N+](=O)[O-])cc1
growth inhibition [1]: 17.4%
growth inhibition [2]: 53.2%
growth inhibition [3]: 38.3%
growth inhibition [4]: 11.3%
growth inhibition [5]: 20.1%
growth inhibition [6]: 32.5%

O=C(Nc1cccs1)c1c(O)[nH]c(=S)[nH]c1=O
growth inhibition [1]: -1.35%
growth inhibition [2]: 20.9%
growth inhibition [3]: 25.1%
growth inhibition [4]: 16.8%
growth inhibition [5]: 7.05%
growth inhibition [6]: 4.5%

CCC12C=CCN3CCC4(c5ccc(OC)cc5N(C)C4C(O)(C(=O)OC)C1OC(C)=O)C32 (configuration not stated) (tested in a mixture with another compound)
growth inhibition [1]: 5.3% and 8.35%
growth inhibition [2]: 5.4% and 17.2%
growth inhibition [3]: -5.85% and 11.3%
growth inhibition [4]: -10.7% and 2.25%
growth inhibition [5]: -3.15% and 0.7%
growth inhibition [6]: 25.4% and 22.1%

COc1cc(C(CC(C)=O)c2cc3c(cc2OC(C)=O)OCO3)cc(OC)c1OC (configuration not stated) (tested in a mixture with another compound)
growth inhibition [1]: 5.1%
growth inhibition [2]: 8.6%
growth inhibition [3]: 17.2%
growth inhibition [4]: 2.45%
growth inhibition [5]: 5.15%
growth inhibition [6]: 23.8%

C=C(C)CC1(CC)C(=O)NC(=S)NC1=O
growth inhibition [1]: -11.8% and -1.6%
growth inhibition [2]: -21.6% and -1.3%
growth inhibition [3]: 0.35%
growth inhibition [4]: 6%
growth inhibition [5]: -5.6%
growth inhibition [6]: -13.4% and 12.1%

C/C=C(\CC)C1(CCC)C(=O)NC(=O)NC1=O
growth inhibition [1]: 15.1% and 5.2%
growth inhibition [2]: 13.1% and 3%
growth inhibition [3]: 5.25% and 22.8%
growth inhibition [4]: 17.4% and -7%
growth inhibition [5]: 1.35% and -0.4%
growth inhibition [6]: 7.75% and -3.65%

CCCCCCC[CH2][Sn][CH2]CCCCCCC.Nc1ncnc2c1ncn2C1OC(CO)C2[OH+][OH+]C21 (configuration not stated)
growth inhibition [1]: 19.9%
growth inhibition [2]: 5.45%
growth inhibition [3]: 9.35%
growth inhibition [4]: -4%
growth inhibition [5]: 2.3%
growth inhibition [6]: 11.8%

[N-]=[N+]=NC1(C(=O)O)CCCC1
growth inhibition [1]: 0.95%
growth inhibition [2]: -6.85%
growth inhibition [3]: -15.4%
growth inhibition [4]: -14.2%
growth inhibition [5]: -5.75%
growth inhibition [6]: -34.8%

O=C1NN(c2ccccc2)C(=O)C1c1ccccc1 (configuration not stated)
growth inhibition [1]: 24.2%
growth inhibition [2]: 28.8%
growth inhibition [3]: 17.4%
growth inhibition [4]: 9.75%
growth inhibition [5]: -5.9%
growth inhibition [6]: 41.5%
